16 compounds from PubChem BioAssay (EPA / NIEHS) can be followed below.

“And” between values parts separate entries of the source, which are not always exact repeats. Equal entries are not always repeated. Records with an inconclusive call do not appear. The source made the active and inactive calls. How the source made its calls, unless noted: active means hit-call score of the fitted dose curve at least 0.9, where 1 is the maximum; inconclusive means response in the unintended direction; inactive means score below 0.9.

Assay [1] is described as follows: IUF_NPC4_neurite_length_120hr: Leibniz Research Institute for Environmental Medicine (IUF) 120-hour Neuronal Morphology Assay for Neurite Length (NPC4) (AID 2284302; active means hit-call score of the fitted dose curve at least 0.9, where 1 is the maximum; inactive means score below 0.9). Summed up: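 Read-out is mean neurite length in µm of TUBB3-positive neurons, skeletonized from high-content fluorescence images after 120 h. Single 0.3 mm primary human neural progenitor spheres differentiated on poly-D-lysine/laminin under continuous compound exposure; DMSO was baseline.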

Assay [2] can be described thus: IUF_NPC5_oligodendrocyte_differentiation_120hr: Leibniz Research Institute for Environmental Medicine (IUF) 120-hour Oligodendrocyte Differentiation Assay (NPC5) (AID 2284304).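 Further: primary human fetal neural progenitor spheres plated to migrate and differentiate.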 Summed up:
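Oligodendrocyte differentiation scored as O4-positive cells, found by CNN image analysis, as percent of Hoechst-stained nuclei in the migration area. Scoring followed 5 days of exposure of plated hNPC neurospheres differentiating in DMEM/F12 N2 medium at 37C, with compound refreshed at day 3.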

Assay [3] in a line: IUF_NPC4_neurite_area_120hr: Leibniz Research Institute for Environmental Medicine (IUF) 120-hour Neuronal Morphology Assay for Neurite Area (NPC4) (AID 2284305). In outline: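 Neurite area is read out as the mean pixel area, excluding nuclei, of skeletonized TUBB3-positive neurons imaged after 120 h. Primary human neural progenitor spheres differentiated on poly-D-lysine/laminin with compound present from day 0. Activity was referenced to DMSO controls.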

Assay [4] can be described thus: IUF_NPC2-5_cytotoxicity_72hr: Cytotoxicity Assessment at 72 hours in the Leibniz Research Institute for Environmental Medicine (IUF) Neural Progenitor Cell Migration and Differentiation Assay for Cytotoxicity (NPC2-5) (AID 2284306).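 Further: LDH release into supernatant measured by resorufin fluorescence marking membrane damage.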 In outline:
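Membrane integrity loss was scored from fluorescence (RFU) of resorufin generated by LDH in culture supernatant, 72 h after dosing. Differentiating human progenitor spheres received seven serial compound concentrations alongside a solvent control.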

The nature of assay [5]: IUF_NPC2-5_cytotoxicity_120hr: Cytotoxicity Assessment at 120 hours in the Leibniz Research Institute for Environmental Medicine (IUF) Neural Progenitor Cell Migration and Differentiation Assay (NPC2-5) (AID 2284307).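 On AC50: LDH released into supernatant as membrane damage marker via resorufin fluorescence.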 Summed up:
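Membrane-integrity loss measured as LDH activity in medium supernatant via resazurin-to-resorufin fluorescence after 120 h exposure. hNPC spheres from GW 16-19 fetal cortex differentiated on poly-D-lysine/laminin, 37C, medium half-refreshed day 3; seven concentrations, DMSO max 0.1%.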

Assay [6] is described as follows: IUF_NPC2-5_cell_number_120hr: Cell Number Assessment at 120 hours in the Leibniz Research Institute for Environmental Medicine (IUF) Neural Progenitor Cell Migration and Differentiation Assay (NPC2-5) (AID 2284308; active means hit-call score of the fitted dose curve at least 0.9, where 1 is the maximum; inactive means score below 0.9;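 further: count of Hoechst-stained nuclei in migration zone around plated human neural progenitor spheres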). Summed up: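 Counting of all Hoechst-stained nuclei in the migration area at 120 h, versus DMSO control. Primary hNPC spheres differentiated on poly-D-lysine/laminin in N2 medium at 37C, dosed from day 0 (7 concentrations, DMSO ≤0.1%), half-refed day 3.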

Assay [7] is described as follows: IUF_NPC2-5_viability_120hr: Viability Assessment at 120 hours in the Leibniz Research Institute for Environmental Medicine (IUF) Neural Progenitor Cell Migration and Differentiation Assay (NPC2-5) (AID 2284312; active means hit-call score of the fitted dose curve at least 0.9, where 1 is the maximum; inactive means score below 0.9). In outline:
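Alamar blue resorufin fluorescence read after 5 days of differentiation, with compound present from day 0 and replenished at day 3. Primary hNPC spheres on laminin-coated plates, 37C; seven concentrations plus solvent control, fitted against DMSO.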

Assay [8] in a line: CCTE_Mundy_HCI_iCellGluta_NOG_NeuriteLength: CCTE's Neurite Outgrowth Assay in iCellGluta cells for Neurite Length, Mundy Lab (AID 2284318). In outline: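 Automated high-content imaging of betaIII-tubulin (Alexa Fluor-488) and Hoechst-stained cells gave neurite length, normalized to the DMSO baseline.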
A short description of assay [9]: CCTE_Deisenroth_5AR_NBTE_donor: CCTE's 5alpha-reductase NanoBRET Target Engagement Assay […], Deisenroth Lab (AID 2284319; active means hit-call score of the fitted dose curve at least 0.9, where 1 is the maximum; inactive means score below 0.9). The settings on record: actives raise or lower the signal. In outline:
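HEK293T cells were reverse transfected with an SRD5A2-NanoLuc vector for 20 h, exposed to test chemical (8 points, 10 nM - 29.9 uM) for 3 h, then testosterone tracer for 2 h more. Donor luminescence (460 nm) was read; bidirectional fit versus DMSO.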
A general note: In BRET a luciferase serves as donor, and the signal depends on an acceptor being close.

Assay [10] can be described thus: CCTE_Deisenroth_5AR_NBTE_acceptor: CCTE's 5alpha-reductase NanoBRET Target Engagement Assay - Autofluorescence Screen, Deisenroth Lab (AID 2284321; active means hit-call score of the fitted dose curve at least 0.9, where 1 is the maximum; inactive means score below 0.9). The settings on record: actives raise or lower the signal. In outline: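 Acceptor-channel fluorescence flags artifacts, with excitation fixed at 460 nm. Nominal 100 uM chemical samples were read in triplicate runs, and signal changes were fitted in both directions relative to DMSO.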

In the next assay the test system is SRD5A2 (gene 6716). Briefly: CCTE_Deisenroth_5AR_NBTE_ratio: CCTE's 5alpha-reductase NanoBRET Target Engagement Assay - Ratio, Deisenroth Lab (AID 2284322; active means hit-call score of the fitted dose curve at least 0.9, where 1 is the maximum; inactive means score below 0.9). The settings on record: actives raise or lower the signal. In outline:
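HEK293T transiently expressing SRD5A2-NanoLuc; cells exposed to chemical (8-point, 10 nM - 29.9 uM) for 5 h total, testosterone tracer added for final 2 h. NanoBRET acceptor/donor ratio (650/460 nm), bidirectional fit vs DMSO.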

The next assay relates to IYD (gene 389434). Briefly: CCTE_GLTED_hIYD: CCTE's human Iodotyrosine Deiodinase (xIYD) Inhibition Assay, Great Lakes Toxicology and Ecology Division (GLTED) Lab (AID 2284317).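 Further: cell-free human IYD enzyme made in baculovirus insect cells; iodide freed from monoiodotyrosine measured by cerium arsenite color change at 420 nm.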 Summed up:
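hIYD: baculovirus-expressed human IYD deiodinated monoiodotyrosine for 3 h with test chemical; free iodide was measured by Sandell-Kolthoff absorbance at 420 nm and normalized to MNT and DMSO/NaOH controls.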

Assay [11] is described as follows: VALA_TUBHUV_Agonist_CellCount: Viability Assessment in the VALA Sciences human Umbilical Vein Endothelial Tubule Formation (TUBHUV) Agonism Assay (AID 2284309). Summed up: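 HUVEC co-cultured 1:3 with HDF for 3 days in 10 ng/ml VEGF, then compounds added in VEGF medium for a further 3 days (72 h). Nuclear-stain/CD31 imaging cell count. Positive-direction fit versus 0.1% DMSO vehicle.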

Assay [12] in a line: VALA_TUBHUV_Antagonist_CellCount: Viability Assessment in the VALA Sciences human Umbilical Vein Endothelial Tubule Formation (TUBHUV) Antagonism Assay (AID 2284310). In outline:
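HUVEC co-cultured with HDF (1:3) 3 days in 10 ng/ml VEGF, then 3 days with compounds in VEGF medium. Fixed, nuclear stain and CD31 immunofluorescence, imaged; cell counts fitted versus 0.1% DMSO, loss of signal read as lower viability.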

Assay [13] in a line: VALA_MIGHUV2_CellCount: Viability Assessment in the VALA Sciences human Umbilical Vein Endothelial Cell Migration (MIGHUV) Assay, Area of Scratch Wound after Recovery (AID 2284314). In outline: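 Scratch-wounded HUVEC monolayers received test chemical within 30 min, 6-point concentration response in triplicate, 0.1 % DMSO vehicle. After 24 h wound recovery, fixed cells were Hoechst-stained and nuclei imaged; loss of signal versus DMSO indicates reduced viability.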

Assay [14] is described as follows: VALA_TUBHUV_Antagonist_TubuleLength: VALA Sciences human Umbilical Vein Endothelial Tubule Formation (TUBHUV) Antagonism Assay (AID 2284325). Summed up: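 HUVEC–HDF co-culture (1:3) pre-grown 3 days with 10 ng/ml VEGF, then 3 days with compound plus VEGF. Fixed, nuclear and CD31 stained; total tubule length by imaging versus 0.1% DMSO; suramin 100 uM positive control.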

For `CCOC(=O)CC(SP(=O)(OC)OC)C(=O)OCC` (stereo not given), the outcome in assay [1], in assay [2], in [3], in assay [4], in [5] and in assay [6] was inactive. In [7], the result was inactive.
`CCCSP(=O)(OCC)SCCC`: the compound was classed as inactive in assay [1], in [2], in assay [3], in [4], in assay [5] and in assay [6]. In addition, the compound was classed as inactive in [7] and in assay [8].
For `CC(C)N(C(=O)SCC(Cl)=C(Cl)Cl)C(C)C`, the compound was classed as inactive in [1], in assay [2], in assay [4], in assay [5], in [6] and in assay [7]. Also, the compound was called inactive (in [9]; in assay [10]; in the assay on SRD5A2 (gene 6716)). The AC50 in assay [8] is 20.2 µM (active).
Turning to `CC[C@H](C)[C@H]1O[C@]2(C=C[C@@H]1C)C[C@@H]1C[C@@H](C/C=C(\C)[C@@H](O[C@H]3C[C@H](OC)[C@@H](O[C@H]4C[C@H](OC)[C@@H](NC)[C@H](C)O4)[C@H](C)O3)[C@@H](C)/C=C/C=C3\CO[C@@H]4[C@H](O)C(C)=C[C@@H](C(=O)O1)[C@]34O)O2`, the AC50 in [1] is 979 nM (active) and 3.08 µM (active); in [2], 305 nM (active) and 96.9 nM (active); in [3] it was 1.04 µM (active) and 5.11 µM (active); in assay [4] it was 1.88 µM (active) and 4.62 µM (active); in assay [5] it was 1.05 µM (active) and 1.48 µM (active); in assay [6], 836 nM (active) and 2 µM (active). Also, the AC50 is 1.14 µM (active) and 2.1 µM (active) in assay [7]; 0.811 µM (active) in assay [8]; 14.2 µM (active) in [9]; 10 µM (active) in assay [10]; 16.6 µM (active) in the assay with SRD5A2 (gene 6716).
On to `CCOP(=S)(Oc1cnc(C(C)(C)C)nc1)OC(C)C` (stereo not given), for which the outcome in assay [1], in assay [2], in [3], in assay [4], in assay [5] and in [6] was inactive. The call in assay [7] was inactive. In addition, in assay [8], the concentration at half-maximal activity (AC50) was 21 µM (active).
Regarding `CCOP(=S)(OCC)OC(Cl)C(Cl)(Cl)Cl` (stereo not given), the outcome in [1], in [2], in assay [3], in assay [4], in assay [5] and in assay [6] was inactive. For the same compound, the compound was called inactive in assay [7] and in assay [8].
As for `CSC1=N[C@@](C)(c2ccccc2)C(=O)N1Nc1ccccc1`, the outcome in [1], in assay [3], in [4], in assay [5], in assay [6] and in [7] was inactive. Besides, the compound was called inactive (in assay [8]; in assay [9]; in assay [10]; in the assay on SRD5A2 (gene 6716)).
`CCOP(=S)(OCC)Oc1ccc([N+](=O)[O-])cc1`: in assay [8], the compound was classed as inactive.
On to `CON=C(C(=O)OC)c1ccccc1CON=C(C)c1cccc(C(F)(F)F)c1`, for which the concentration at half-maximal activity (AC50) was 24.7 µM (active) in assay [1], 7.95 µM (active) in [2], 0.127 µM (active) in assay [3] and 13.3 µM (active) in assay [8]. Further, the compound was classed as inactive in assay [4], in assay [5], in assay [6] and in [7].
Regarding `CN1COCN(Cc2cnc(Cl)s2)C1=N[N+](=O)[O-]`, the compound was called inactive in assay [1], in [2], in assay [3], in assay [4], in assay [5] and in [6]. In addition, the result in [7] and in assay [8] was inactive.
For `COP(=O)(NC(C)=O)SC` (stereo not given), the compound was called inactive in assay [1], in assay [2], in [3], in assay [4], in assay [5] and in [6]. In assay [7], the compound was classed as inactive.
Consider `COP(=O)(OC)C(O)C(Cl)(Cl)Cl` (stereo not given), for which the half-maximal activity concentration (AC50) is 5.03 µM (active) in assay [1] and 5.08 µM (active) in assay [3]. Besides, the outcome in assay [4], in assay [5], in assay [6] and in assay [7] was inactive.
Turning to `CCOP(=S)(OCC)Oc1cc(C)nc(C(C)C)n1`, the result in assay [1], in assay [2], in assay [3], in [4], in assay [5] and in assay [6] was inactive. Besides, the call in [7] was inactive.
Consider `CCC(CC)Nc1c([N+](=O)[O-])cc(C)c(C)c1[N+](=O)[O-]`, for which the call (in assay [9]; in assay [10]; in the assay on SRD5A2 (gene 6716)) was inactive.
`CC(C)[C@H](C(=O)O[C@H](C#N)c1cccc(Oc2ccccc2)c1)c1ccc(Cl)cc1`: the compound was called inactive in the assay with IYD (gene 389434).
Regarding `O=[N+]([O-])c1cc(C(F)(F)F)c(Cl)c([N+](=O)[O-])c1Nc1ncc(C(F)(F)F)cc1Cl`, the half-maximal activity concentration (AC50) is 1.02 µM (active) in [1]; 1.3 µM (active) in assay [2]; 1.13 µM (active) in assay [3]; 3.71 µM (active) in assay [4]; 1.08 µM (active) in assay [5]; 1.1 µM (active) in assay [6]. Further, the figures for the AC50 in assay [7] and in assay [8] were 1.4 µM (active) and 0.714 µM (active), respectively. Further, the call in assay [11], in assay [12], in assay [13] and in assay [14] was inactive.

A word on the AC50: it is the concentration giving half of the maximal activity seen.
